The record followed here is PubChem BioAssay (EPA / NIEHS).

Each structure is given as a SMILES string. Inconclusive results are not listed. The source made the active and inactive calls. The calls were made as follows, unless noted: active = hit-call score of the fitted dose curve at least 0.9, where 1 is the maximum; inconclusive = response in the unintended direction; inactive = score below 0.9.

Assay [1] concerns the target Oxysterols receptor LXR-alpha (Homo sapiens) (UniProt Q13133). Description: ATG_LXRa_TRANS: Attagene TRANS-FACTORIAL HepG2 Assay for human Liver X Receptor alpha (LXRa) (AID 2282980). To be noted: HepG2 Attagene TRANS reporter, LXRa transactivation. The method, boiled down: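 Transfect HepG2 with GAL4-UAS multiplex reporter constructs (TRANS format, chimeric receptor-GAL4); treat 24 h; extract RNA, reverse-transcribe, PCR-amplify, FAM-label, HpaI-digest; resolve fragments by capillary electrophoresis. Upward response vs DMSO.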

Assay [2] concerns the target Hepatocyte nuclear factor 4-alpha (Homo sapiens) (UniProt P41235). The experiment in a line: ATG_HNF4a_TRANS: Attagene TRANS-FACTORIAL HepG2 Assay for human Hepatocyte Nuclear Factor 4 alpha (HNF4a) (AID 2282982). Conditions: HepG2 HNF4a transactivation reporter, mRNA readout. The method, boiled down: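 Using HepG2 liver cells transfected with GAL4-UAS reporter units, chemical-induced mRNA increases were assessed after 24 hours. Fluorescent RT-PCR fragments were separated by capillary electrophoresis and compared with DMSO negative controls.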

Assay [3] in a line: ATG_M_06_TRANS: Attagene TRANS-FACTORIAL HepG2 Assay for M06 Transcription Factor (Internal Marker) (AID 2282983).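 Also: reporter transcript level by RT-PCR then capillary electrophoresis fluorescence.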 Conditions: HepG2 Attagene TRANS M06 internal marker reporter. In short, it runs like this: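 Background control endpoint: reporter mRNA from transiently transfected HepG2 after 24 h dosing, detected by RT-PCR with capillary electrophoresis fluorescence. Analysed for gain versus DMSO.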

The target in assay [4] is Nuclear receptor subfamily 4 group A member 2 (Homo sapiens) (UniProt P43354). The experiment in a line: ATG_NURR1_TRANS: Attagene TRANS-FACTORIAL HepG2 Assay for human Nuclear Receptor Related Protein 1 (NURR1) (AID 2282985). To be noted: HepG2 Attagene TRANS reporter, mRNA readout. In short, it runs like this: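 Chimeric NR-Gal4 proteins were expressed in human HepG2 cells bearing GAL4-UAS reporter units, and induced reporter mRNA was quantified 24 h post-dosing by RT-PCR and capillary electrophoresis.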
Nuclear receptor subfamily 4 group A member 2 (Homo sapiens), sequence (P43354 whole entry, looked up, the tested form may be a part): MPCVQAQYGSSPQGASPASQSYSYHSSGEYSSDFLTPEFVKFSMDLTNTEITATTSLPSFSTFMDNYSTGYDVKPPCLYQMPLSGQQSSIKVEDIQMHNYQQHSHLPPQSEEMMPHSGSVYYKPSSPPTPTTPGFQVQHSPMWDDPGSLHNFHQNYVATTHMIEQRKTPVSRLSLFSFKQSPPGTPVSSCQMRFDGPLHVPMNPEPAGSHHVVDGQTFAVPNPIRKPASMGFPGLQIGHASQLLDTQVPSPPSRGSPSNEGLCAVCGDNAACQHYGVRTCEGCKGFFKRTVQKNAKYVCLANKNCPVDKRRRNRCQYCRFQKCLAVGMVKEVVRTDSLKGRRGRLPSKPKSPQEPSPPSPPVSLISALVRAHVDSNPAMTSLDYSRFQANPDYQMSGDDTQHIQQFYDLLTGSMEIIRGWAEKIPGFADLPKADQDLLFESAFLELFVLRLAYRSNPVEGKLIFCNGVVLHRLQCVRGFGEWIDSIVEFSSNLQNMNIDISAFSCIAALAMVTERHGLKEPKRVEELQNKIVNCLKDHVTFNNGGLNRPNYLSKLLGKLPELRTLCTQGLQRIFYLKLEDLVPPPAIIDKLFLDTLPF

Assay [5] concerns the target Transcriptional activator Myb (Homo sapiens) (UniProt P10242). The experiment in a line: ATG_Myb_CIS: Attagene CIS-FACTORIAL HepG2 Assay for human Myeloblastosis (Myb) Proto-Oncogene Transcription Factor (AID 2282986; active = hit-call score of the fitted dose curve at least 0.9, where 1 is the maximum; inactive = score below 0.9). Conditions: HepG2 Attagene CIS-FACTORIAL Myb reporter transcription; actives raise or lower the signal. In short, it runs like this: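 Steps: transfect HepG2 with cis-regulated reporter units; dose with chemical for 24 h; isolate RNA, reverse-transcribe, PCR-amplify and FAM-label reporter sequences; digest with HpaI; resolve by capillary electrophoresis. Activity fitted in both directions relative to DMSO.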

Assay [6] has as its target Nuclear respiratory factor 1 (Homo sapiens) (UniProt Q16656). The experiment in a line: ATG_NRF1_CIS: Attagene CIS-FACTORIAL HepG2 Assay for human Nuclear Respiratory Factor 1 (NRF1) Orphan Gene (AID 2282987; active = hit-call score of the fitted dose curve at least 0.9, where 1 is the maximum; inactive = score below 0.9). Conditions: HepG2 NRF1 cis-element reporter, Attagene multiplex; actives raise or lower the signal. In short, it runs like this: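 Fluorescence intensity of labelled reporter cDNA fragments, resolved by capillary electrophoresis, served as readout for NRF1 cis-element activity. Transiently transfected HepG2 cells were dosed for 24 hours; activity in either direction was fitted against DMSO negative control.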

A short description of assay [7]: ATG_M_32_TRANS: Attagene TRANS-FACTORIAL HepG2 Assay for M32 Transcription Factor (Internal Marker) (AID 2282984).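 Also: transcript level of a background control reporter unit measured by RT-PCR and capillary electrophoresis.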 Conditions: HepG2 Attagene TRANS M32 internal marker reporter. The method, boiled down: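 Fluorescence-detected mRNA induction, HepG2 liver cells, 24 h after dosing. Multiple GAL4-UAS reporter units introduced by transient transfection; background-control endpoint analysed for gain of signal against DMSO.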

Assay [8] has as its target Oxysterols receptor LXR-beta (Homo sapiens) (UniProt P55055). The experiment in a line: ATG_LXRb_TRANS: Attagene TRANS-FACTORIAL HepG2 Assay for human Liver X Receptor beta (LXRb) (AID 2282981). To be noted: HepG2 Attagene TRANS GAL4-LXRb reporter, mRNA. In short, it runs like this: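 Liver-derived HepG2 cells transfected with Gal4-responsive reporters were dosed for 24 h. Activation was scored as rise in reporter mRNA, by RT-PCR and capillary electrophoresis, above DMSO baseline.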

Hepatocyte nuclear factor 4-alpha (Homo sapiens), sequence (P41235 whole entry, looked up, the tested form may be a part): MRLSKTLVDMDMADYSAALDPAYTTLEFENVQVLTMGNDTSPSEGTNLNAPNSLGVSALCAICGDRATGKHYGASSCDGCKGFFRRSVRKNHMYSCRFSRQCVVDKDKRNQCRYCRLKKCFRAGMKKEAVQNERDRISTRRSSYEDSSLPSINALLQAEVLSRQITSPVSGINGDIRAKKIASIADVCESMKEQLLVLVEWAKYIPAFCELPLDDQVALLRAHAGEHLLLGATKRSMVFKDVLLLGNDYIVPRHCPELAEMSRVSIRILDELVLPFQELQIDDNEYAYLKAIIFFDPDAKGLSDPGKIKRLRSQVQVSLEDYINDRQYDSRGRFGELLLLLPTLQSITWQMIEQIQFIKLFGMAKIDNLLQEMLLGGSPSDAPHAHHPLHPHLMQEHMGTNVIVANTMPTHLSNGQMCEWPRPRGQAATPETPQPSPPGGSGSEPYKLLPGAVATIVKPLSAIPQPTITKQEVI
Oxysterols receptor LXR-beta (Homo sapiens), sequence (P55055 whole entry, looked up, the tested form may be a part): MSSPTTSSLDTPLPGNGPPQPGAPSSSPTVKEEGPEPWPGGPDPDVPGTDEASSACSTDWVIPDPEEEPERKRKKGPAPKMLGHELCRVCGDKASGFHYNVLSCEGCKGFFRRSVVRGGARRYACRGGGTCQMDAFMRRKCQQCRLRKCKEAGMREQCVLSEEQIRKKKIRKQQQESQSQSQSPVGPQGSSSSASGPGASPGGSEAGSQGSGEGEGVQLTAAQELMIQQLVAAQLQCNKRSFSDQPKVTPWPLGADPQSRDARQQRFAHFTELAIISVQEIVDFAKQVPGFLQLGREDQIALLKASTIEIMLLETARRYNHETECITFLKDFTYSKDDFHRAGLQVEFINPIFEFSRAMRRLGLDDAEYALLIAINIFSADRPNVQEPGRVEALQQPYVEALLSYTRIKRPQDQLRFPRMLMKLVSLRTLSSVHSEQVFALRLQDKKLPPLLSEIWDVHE
Nuclear respiratory factor 1 (Homo sapiens), sequence (Q16656 whole entry, looked up, the tested form may be a part): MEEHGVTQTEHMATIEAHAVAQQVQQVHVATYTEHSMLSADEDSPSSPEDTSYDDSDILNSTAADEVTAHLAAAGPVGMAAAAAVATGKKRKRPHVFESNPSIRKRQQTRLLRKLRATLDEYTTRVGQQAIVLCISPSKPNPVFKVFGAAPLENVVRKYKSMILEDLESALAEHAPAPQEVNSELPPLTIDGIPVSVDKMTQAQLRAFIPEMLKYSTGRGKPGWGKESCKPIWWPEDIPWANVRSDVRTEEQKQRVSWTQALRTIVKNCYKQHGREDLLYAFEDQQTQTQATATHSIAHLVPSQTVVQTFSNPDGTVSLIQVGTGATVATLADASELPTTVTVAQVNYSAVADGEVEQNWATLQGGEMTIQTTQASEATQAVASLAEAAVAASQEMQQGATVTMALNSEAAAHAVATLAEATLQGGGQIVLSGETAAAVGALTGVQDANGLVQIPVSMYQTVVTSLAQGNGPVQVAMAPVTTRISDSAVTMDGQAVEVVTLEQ
Oxysterols receptor LXR-alpha (Homo sapiens), sequence (Q13133 whole entry, looked up, the tested form may be a part): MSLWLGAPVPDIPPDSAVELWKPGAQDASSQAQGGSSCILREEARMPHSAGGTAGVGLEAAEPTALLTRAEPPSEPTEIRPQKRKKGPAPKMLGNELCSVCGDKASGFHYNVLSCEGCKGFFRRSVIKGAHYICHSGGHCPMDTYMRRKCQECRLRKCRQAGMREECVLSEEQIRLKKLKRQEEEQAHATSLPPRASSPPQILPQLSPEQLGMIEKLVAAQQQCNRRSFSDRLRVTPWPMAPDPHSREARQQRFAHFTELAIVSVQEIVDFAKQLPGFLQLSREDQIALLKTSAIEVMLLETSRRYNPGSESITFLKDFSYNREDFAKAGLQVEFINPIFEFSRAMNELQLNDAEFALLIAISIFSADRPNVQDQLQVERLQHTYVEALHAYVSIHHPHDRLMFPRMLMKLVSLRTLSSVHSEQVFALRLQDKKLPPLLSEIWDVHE
Transcriptional activator Myb (Homo sapiens), sequence (P10242 whole entry, looked up): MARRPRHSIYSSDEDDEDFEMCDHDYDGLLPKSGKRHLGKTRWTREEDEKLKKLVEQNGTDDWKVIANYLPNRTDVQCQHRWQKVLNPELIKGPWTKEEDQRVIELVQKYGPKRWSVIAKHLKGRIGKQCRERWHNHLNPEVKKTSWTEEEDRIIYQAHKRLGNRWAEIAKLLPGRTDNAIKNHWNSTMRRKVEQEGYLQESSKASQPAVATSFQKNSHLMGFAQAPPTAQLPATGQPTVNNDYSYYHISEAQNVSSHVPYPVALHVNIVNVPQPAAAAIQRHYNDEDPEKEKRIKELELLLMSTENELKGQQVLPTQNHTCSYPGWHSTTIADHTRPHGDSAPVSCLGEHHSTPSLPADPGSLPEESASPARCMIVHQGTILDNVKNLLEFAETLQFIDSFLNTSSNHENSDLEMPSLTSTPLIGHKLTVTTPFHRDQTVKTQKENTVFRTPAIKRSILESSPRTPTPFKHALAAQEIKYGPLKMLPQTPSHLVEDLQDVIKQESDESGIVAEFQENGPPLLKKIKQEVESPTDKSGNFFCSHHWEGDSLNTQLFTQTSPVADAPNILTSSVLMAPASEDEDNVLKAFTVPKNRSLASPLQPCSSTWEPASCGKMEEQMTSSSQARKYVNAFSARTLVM

For the compound `O=C1CCCCCCCCCCOCCCCO1`, the compound was called inactive in assay [1], in assay [2], in assay [3], in assay [4], in assay [5] and in assay [6].

As for `O=C1OC2(c3cc(Br)c(O)c(Br)c3Oc3c2cc(Br)c(O)c3Br)c2c(Cl)c(Cl)c(Cl)c(Cl)c21`, the result in assay [1], in assay [7], in assay [4], in assay [5] and in assay [6] was inactive.

For the compound `C=CC(=O)OCCOCCOCC`, the compound was called inactive in assay [1], in assay [2], in assay [3], in assay [7], in assay [5] and in assay [6].

For the compound `CC(C)(C)NC(N)=O`, the call in assay [1], in assay [3], in assay [4], in assay [5] and in assay [6] was inactive.

Turning to `C[C@H]1C[C@H]2[C@@H]3CCC4=CC(=O)C=C[C@]4(C)[C@@]3(F)[C@@H](O)C[C@]2(C)[C@@]1(O)C(=O)COP(=O)(O)O`, the outcome in assay [1], in assay [2], in assay [7], in assay [5] and in assay [6] was inactive.

For the compound `CCn1c2ccccc2c2cc(N)ccc21`, the compound was classed as inactive in assay [1], in assay [3], in assay [7], in assay [4], in assay [5] and in assay [6].

With `CCCCCCCCCCCCN`, the outcome in assay [1], in assay [2], in assay [3], in assay [7], in assay [4] and in assay [5] was inactive. Further, in assay [6], the compound was classed as inactive.

As for `OCC(CO)(CO)COCC(CO)(CO)CO`, the call in assay [1], in assay [2], in assay [3], in assay [7], in assay [5] and in assay [6] was inactive.

As to `OCCOCCOCCOCCO`, the compound was called inactive in assay [1], in assay [2], in assay [3], in assay [7], in assay [4] and in assay [5]. Moreover, the compound was called inactive in assay [6].

In the case of `OCCCCCO`, the result in assay [1], in assay [3], in assay [7], in assay [5] and in assay [6] was inactive.

With `CC1=CC(=O)NS(=O)(=O)O1`, the compound was called inactive in assay [1], in assay [2], in assay [3], in assay [7], in assay [5] and in assay [6].

Turning to `O=C[C@@H](O)[C@H](O)[C@H](O)CO`, the result in assay [1], in assay [3], in assay [7], in assay [4], in assay [5] and in assay [6] was inactive.

`CCCCCCOC(=O)CC`: the call in assay [1], in assay [7], in assay [4], in assay [5] and in assay [6] was inactive.

`CC(=O)/C=C/C1=C(C)CCCC1(C)C`: the compound was classed as inactive in assay [1], in assay [3], in assay [4], in assay [5] and in assay [6].

As to `CCO[Si](CCCS)(OCC)OCC`, the outcome in assay [8], in assay [2], in assay [5] and in assay [6] was inactive.

Regarding `C=COCCOCCOCCOC=C`, the result in assay [8], in assay [2], in assay [3], in assay [7], in assay [5] and in assay [6] was inactive.

Consider `CCCCCCCCC`, for which the outcome in assay [8], in assay [2], in assay [7], in assay [5] and in assay [6] was inactive.

As to `C=C(C)[C@@H]1CC[C@@H](C)C[C@@H]1O`, the outcome in assay [8], in assay [3], in assay [7], in assay [5] and in assay [6] was inactive.

Take `CCC(=O)OCCC(C)CCC=C(C)C` (configuration not stated): the outcome in assay [8], in assay [2], in assay [7], in assay [4], in assay [5] and in assay [6] was inactive.

By AC50 is commonly meant the concentration at which the activity in the assay is half-maximal. On to `COc1ccc(Nc2ccccc2)c(C)c1`, for which the compound was called inactive in assay [8], in assay [3], in assay [7], in assay [5] and in assay [6]. Besides, the AC50 in assay [4] was 143 µM (active).

Take `O=S(=O)(O)c1ccc(O)c2ncccc12`: the call in assay [2], in assay [3], in assay [7], in assay [4], in assay [5] and in assay [6] was inactive.

In the case of `C=CC(C)(CCC=C(C)C)OC=O` (configuration not stated), the call in assay [8], in assay [2], in assay [3], in assay [7], in assay [5] and in assay [6] was inactive.

Regarding `Cc1ccc(S)cc1`, the call in assay [8], in assay [2], in assay [3], in assay [7], in assay [5] and in assay [6] was inactive.

Turning to `O=C1C(c2[nH]c3ccc(S(=O)(=O)O)cc3c2O)=Nc2ccc(S(=O)(=O)O)cc21`, the outcome in assay [8], in assay [3], in assay [7], in assay [4], in assay [5] and in assay [6] was inactive.

On to `CCCCCCCCCCCCCCCC(=O)OC[C@H](O)[C@H]1OC(=O)C(O)=C1O`, for which the compound was called inactive in assay [8], in assay [2], in assay [3], in assay [7], in assay [4] and in assay [5]. The compound was classed as inactive in assay [6].

Regarding `O=C(O)CCCCCCCC(=O)O`, the compound was called inactive in assay [8], in assay [2], in assay [3], in assay [7], in assay [5] and in assay [6].

Consider `CC(C)=CCC[C@](C)(O)[C@@H]1CC=C(C)CC1`, for which the compound was called inactive in assay [1], in assay [4], in assay [5] and in assay [6].

For the compound `O=[N+]([O-])c1ccc(Nc2ccc(Nc3ccccc3)c(S(=O)(=O)O)c2)c([N+](=O)[O-])c1`, the outcome in assay [1], in assay [7], in assay [5] and in assay [6] was inactive.

As for `CCC/C=C/C=O`, the compound was called inactive in assay [1], in assay [4], in assay [5] and in assay [6].

Take `c1cc(C(c2ccc(OCC3CO3)cc2)c2ccc(OCC3CO3)cc2)ccc1OCC1CO1` (configuration not stated): the call in assay [2], in assay [3], in assay [7], in assay [4] and in assay [5] was inactive. Also, the AC50 in assay [6] was 24 µM (active).
